From PubChem BioAssay AID1222 (Sanford-Burnham Center for Chemical Genomics, 2008)
Hit rate of the full screen: of about 190,000 compounds, fewer than 10 were called active.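 The calls were made as follows: active = EC50 below 50 µM in the dose-response confirmation; inactive = the rest.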 Not all results are given here. Results with a measured potency or affinity are listed apart.

assay: rescue of cells from ER stress-induced death, primary screen, 384-well, CSM14.1, thapsigargin, ATP luminescence (AID 1222); details: CSM14.1 thapsigargin-induced death rescue, at 20 µM, hits give high values;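 also: death triggered by thapsigargin at about 15 µM added after 2 h compound pretreatment; cell ATP read after overnight thapsigargin exposure of roughly 18 to 22 hours; reference of the scale not given here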

| SMILES | cellular ATP content (survival) |
| --- | --- |
| COc1ccc(C(CC(=O)O)NC(=O)Cc2ccccc2)cc1OC (stereo unspecified) | -3% (inactive) |
| C=CCOc1ccc(C2CC(C)=NN2c2ccccc2)cc1 (stereo unspecified) | 6.2% (inactive) |
| Cc1ccc2c(c1)nnn2C1CCN(CC(=O)NCc2ccccc2F)CC1 | 3.5% (inactive) |
| COc1cc(C(C#N)N2N=C(c3ccccc3)CC2c2ccccc2)ccc1O (stereo unspecified) | 0.2% (inactive) |
| CN(C)c1nc(N/N=C/c2ccccc2O)nc(Nc2ccc(F)cc2)n1 | -6.9% (inactive) |
| Fc1cccc(Cc2noc(CN3CCC(c4ccncc4)CC3)n2)c1 | 1.8% (inactive) |
| O=C(COc1ccc(Cl)cc1Cl)NCCCCc1ccccc1 | -2.7% (inactive) |
| CS(=O)(=O)N1CCCC(C(=O)NCc2ccc(F)cc2)C1 (stereo unspecified) | 0.6% (inactive) |
| CC(=O)Nc1sc2c(c1C(c1ccccn1)N1CCN(C)CC1)CCCC2 (stereo unspecified) | -0.7% (inactive) |
| Cc1ccc(-c2nc(CSCC(=O)N3CCN(c4ccccn4)CC3)c(C)o2)cc1 | -0.2% (inactive) |
| COc1ccccc1OCc1ccc(C(=O)NCC(C)C)o1 | 2.9% (inactive) |
| COc1cccc(CN=C2Nc3ccccc3CS2)c1 | 0.2% (inactive) |
| O=C(Nc1cc(C(F)(F)F)ccc1N1CCOCC1)c1cccc(F)c1 | 0.4% (inactive) |
| O=C(Nc1ccccc1)c1nn(-c2ccccc2)c(=O)cc1C(F)(F)F | 2% (inactive) |
| COc1ccccc1C(C)N(C)Cc1nc(COc2ccccc2)no1 (stereo unspecified) | -1.1% (inactive) |
| COc1ccc(CCN(Cc2cccs2)S(=O)(=O)c2ccc(S(=O)(=O)N3CCCCCC3)cc2)cc1OC | -1.5% (inactive) |
| CN1CCc2c(OCC(=O)N3N=C(c4cccs4)CC3c3ccc(F)cc3)cccc2C1=O (stereo unspecified) | 1.4% (inactive) |
| O=C1c2cccc(OCC(=O)N3N=C(c4cccs4)CC3c3ccc(F)cc3)c2CCN1Cc1ccccc1 (stereo unspecified) | -2.7% (inactive) |
| CC(C)OP(=O)(OC(C)C)C(Nc1ccccc1)c1ccccc1C(F)(F)F (stereo unspecified) | 2.8% (inactive) |
| CCOC(=O)c1c(NC(=O)C[n+]2ccc(N(C)C)cc2)sc(C)c1C | -2% (inactive) |
| Cn1cc(Cl)c(C(=O)NNC(=S)NC2CCCCC2)n1 | 1.1% (inactive) |
| COC(=O)c1sc2ccccc2c1-n1cccc1C(=O)C(=O)Nc1ccc(OC)cc1 | 4.6% (inactive) |
| COc1ccc(/C=C(/NC(=O)c2ccccc2)c2nc3ccc(Cl)cc3[nH]2)cc1OC | 1.1% (inactive) |
| Cc1ccccc1NS(=O)(=O)c1cc(C(=O)N2CCc3ccccc3C2)ccc1C | 0.4% (inactive) |
| CC(C)(C)C(=O)Nc1nc(=S)ss1 | 0% (inactive) |
| CCn1c(NCc2ccc3c(c2)OCO3)nc2ccccc21 | -1% (inactive) |
